From PubChem BioAssay (NCATS)
Records with an inconclusive call do not appear. Active and inactive are the calls of the source. The call rests on the fitted dose curve; in most records, active means well fitted cell-killing curve with a large enough effect; inconclusive means small, poorly fitted or top-dose-only effect, or effect the other way; inactive means flat fitted curve, though single readings scatter.

How the values were obtained:
Test in all cases: Primary qHTS to identify gynecologic anti-cancer compounds using libraries of approved drugs and bioactive compounds (AID 1345084); further: nearly all actives have a fitted effect of over 55% in size
Details in all cases: Gynecologic cancer cell panel viability, ATPlite luminescence, 48 h; series mostly up to 57.5 µM
[1] = system: OV90
Outline: (§1)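 Cells, 1,000 per well, were allowed to settle for 16 h at 37 C before compound addition. Five concentrations were tested for 48 h, and viability was read by ATPlite luminescence after 15 min at room temperature.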

[2] = system: PA-1
Outline: as §1

[3] = system: SKOV3
Outline: as §1

[4] = system: Tov-21-G
Outline: as §1

[5] = system: Tov112D
Outline: as §1
On the % scale 0 is the no-effect control and ±100 the full control effect.

CC[C@H](C)[C@H](NC(=O)[C@H](Cc1ccc(O)cc1)NC(=O)[C@@H](N)C(C)C)C(=O)N[C@@H](Cc1cnc[nH]1)C(=O)N1CCC[C@H]1C(=O)N[C@@H](Cc1ccccc1)C(=O)O
inactive: activity change, negative = cytotoxicity [1] -1.9% [at 6.55 µM] | activity change, negative = cytotoxicity [2] 4.28% [at 6.55 µM] | activity change, negative = cytotoxicity [3] 16.8% [at 6.55 µM] | activity change, negative = cytotoxicity [4] 1.06% [at 6.55 µM] | activity change, negative = cytotoxicity [5] 12.4% [at 6.55 µM]

CC(=O)O[C@@H]1[C@@H](O)[C@H](C)O[C@@H](O[C@H]2[C@@H]3C=CO[C@@H](O[C@@H]4O[C@H](CO)[C@@H](O)[C@H](O)[C@H]4OC(C)=O)[C@@H]3[C@@]3(CO)O[C@@H]23)[C@@H]1OC(=O)/C=C/c1ccc(O)cc1
inactive: Potency [1] | Potency [2] | Potency [3] | Potency [4] | Potency [5]

CC1=CCC[C@@H]2[C@](CCc3ccoc3)(C(=O)O)[C@H](C)CC[C@@]12C
inactive: Potency [1] | Potency [2] | Potency [3] | Potency [4] | Potency [5]

CC1(C)CC2C3=CCC4[C@@]5(C)CC[C@H](OC6OCC(O)C(OC7OC(CO)C(O)C(O)C7O)C6O)C(C)(C)C5CC[C@@]4(C)[C@]3(C)C[C@H](O)[C@@]2(CO)[C@H](OC(=O)c2ccccc2)C1 (stereo not given in full)
inactive: activity change, negative = cytotoxicity [1] 18.5% [at 11.6 µM] | activity change, negative = cytotoxicity [2] 10.1% [at 11.6 µM] | activity change, negative = cytotoxicity [3] 0% [at 11.6 µM] | activity change, negative = cytotoxicity [4] 6.98% [at 11.6 µM] | activity change, negative = cytotoxicity [5] -1.17% [at 11.6 µM]

CCN=C1N[C@@H]2[C@@H](O)[C@H](O)[C@@H](CO)O[C@@H]2S1
inactive: Potency [1] | Potency [2] | Potency [3] | Potency [4] | Potency [5]

C[C@H](O)C(O)(C(=O)OCc1ccccc1NC(=O)CCC(N)C(=O)O)[C@H](C)O (stereo not given in full)
inactive: Potency [1] | Potency [2] | Potency [3] | Potency [4] | Potency [5]

CN1CCCC1Cc1c[nH]c2ccc(CCS(=O)(=O)c3ccccc3)cc12 (stereo not given)
inactive: Potency [1] | Potency [2] | Potency [3] | Potency [4] | Potency [5]

Cc1ccccc1-n1nc(-c2c(-c3ccc(F)cc3)nn3c2NC[C@@H](CO)C3)ccc1=O
inactive: Potency [1] | Potency [2] | Potency [3] | Potency [4] | Potency [5]

CO[C@H]1c2cc(C(C)C)c(O)c(O)c2[C@@]23CCCC(C)(C)C2[C@@H]1OC3=O (stereo not given in full)
inactive: Potency [1] | Potency [2] | Potency [3] | Potency [4] | Potency [5]

C=C1C(=O)O[C@@H]2C[C@]3(C)[C@@H](CCC(C)=O)[C@@H]3C[C@H]12
inactive: Potency [1] | Potency [2] | Potency [3] | Potency [4] | Potency [5]

C/C(=C\CCC(C)CCO)C(=O)OC[C@H]1O[C@@H](O[C@@H]2OC=C(C(=O)O)[C@H]3CC[C@](C)(O)[C@@H]23)C(O)[C@@H](O)C1O (stereo not given in full)
inactive: Potency [1] | Potency [2] | Potency [3] | Potency [4] | Potency [5]

CC(C)=CCC[C@](C)(O[C@@H]1O[C@H](CO)[C@@H](O)[C@H](O)[C@H]1O)[C@H]1CC[C@]2(C)[C@@H]1[C@H](O)CC1[C@@]3(C)CC[C@H](O)C(C)(C)C3[C@@H](O[C@@H]3O[C@H](CO)[C@@H](O)[C@H](O)[C@H]3O[C@@H]3O[C@@H](C)[C@H](O)[C@@H](O)[C@H]3O)C[C@]12C (stereo not given in full)
inactive: activity change, negative = cytotoxicity [1] -3.64% [at 11.6 µM] | activity change, negative = cytotoxicity [2] 24.4% [at 11.6 µM] | activity change, negative = cytotoxicity [3] 18.8% [at 11.6 µM] | activity change, negative = cytotoxicity [4] -0.988% [at 11.6 µM] | activity change, negative = cytotoxicity [5] 2.74% [at 11.6 µM]

CC1=COC(OC2OC(CO)C(O)C(O)C2O)C2C(CO)CC(OC(=O)/C=C/c3ccc(O)cc3)C12 (stereo not given)
inactive: Potency [1] | Potency [2] | Potency [3] | Potency [4] | Potency [5]

C=C1CC2C3(C)C=CC(=O)OC(C)(C)C3CC(OC(C)=O)C2(C)C2C(=O)OC(C)C(=O)C12C (stereo not given)
inactive: Potency [1] | Potency [2] | Potency [3] | Potency [4] | Potency [5]

COC(=O)C[C@@H]1C(C(=O)O)=CO[C@@H](O[C@@H]2O[C@H](CO)[C@@H](O)[C@H](O)[C@H]2O)/C1=C\COC(=O)/C=C/c1ccc(O)c(OC)c1
inactive: Potency [1] | Potency [2] | Potency [3] | Potency [4] | Potency [5]

CC1=C(CC/C(C)=C/C(=O)O)[C@@]2(C)CCCC(C)(C)C2CC1=O (stereo not given in full)
inactive: Potency [1] | Potency [2] | Potency [3] | Potency [4] | Potency [5]

COc1cccc2c1c(O)c(C(=O)N(C)c1ccc(C(F)(F)F)cc1)c(=O)n2C
inactive: Potency [1] | Potency [2] | Potency [3] | Potency [4] | Potency [5]
